Assay results: PubChem BioAssay (Tox21)
Results filed as inconclusive are left out. Active and inactive are the calls of the source. Unless noted, calls come from the whole dose curve; as a rule, active = well fitted curve in the direction sought with a large enough effect in the repeat runs; inconclusive = weak or mixed curves; inactive = no such curve, though single readings can be large; an effect the other way counts as inactive or inconclusive.

Columns and labels:
[1] = qHTS assay to identify small molecule agonists of the peroxisome proliferator-activated receptor delta (PPARd) signaling pathway - cell viability counter screen (AID 743211); note: nearly all actives have a fitted effect of over 55% in size; note: potency is the fitted concentration of half-maximal effect
In short: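 Tox21 library compounds, delivered in DMSO, were incubated 17 h with PPARd-bla HEK293H cells; cytotoxicity was taken from CellTiter-Glo luminescence read 30 min after reagent addition.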

[2] = qHTS assay to identify small molecule antagonists of the peroxisome proliferator-activated receptor delta (PPARd) signaling pathway - cell viability counter screen (AID 743213); note: nearly all actives have a fitted effect of over 50% in size; note: potency is the fitted concentration of half-maximal effect
In short: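 Luminescence from CellTiter-Glo, added after the bla read and incubated 30 min at room temperature, gives viability of HEK293H PPARd-bla cells exposed to compounds for 17 h at 37 C with 300 nM L165041.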

[3] = qHTS assay to identify small molecule antagonists of the farnesoid-X-receptor (FXR) signaling pathway - cell viability counter screen (AID 743221; active = well fitted cell-killing curve with a large enough effect in the repeat runs, not every such curve was filed as active; note: nearly all actives have a fitted effect of over 50% in size; note: potency is the fitted concentration of half-maximal effect)
In short: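 Cytotoxicity is taken from ATP luminescence (CellTiter-Glo, 30 min, room temperature) in FXR-bla HEK 293T cells previously incubated 16 h at 37 C with compound and chenodeoxycholic acid at 50 uM final.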

[4] = qHTS assay to identify small molecule agonists of the vitamin D receptor (VDR) signaling pathway - cell viability counter screen (AID 743224); note: series mostly up to about 63 µM; % is set by controls: 0 for no effect and ±100 for the full control effect; nearly all actives have a fitted effect of over 50% in size
In short: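 VDR-bla cells were preincubated 4 h at 37C/5% CO2, then exposed to compounds for 16 h. After the 2 h room-temperature bla FRET read, CellTiter-Glo was added to the same wells and luminescence read after 30 min.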

[5] = qHTS assay to identify small molecule antagonists of the vitamin D receptor (VDR) signaling pathway - cell viability counter screen (AID 743225); note: % is set by controls: 0 for no effect and ±100 for the full control effect; nearly all actives have a fitted effect of over 50% in size
In short: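 Same-well multiplex: following 16 h treatment of HEK 293T cells carrying a UAS-driven beta-lactamase reporter with compound and agonist (3 nM final), and a 2 h FRET substrate step, CellTiter-Glo was added and luminescence read after 30 min.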

[6] = qHTS assay to identify small molecule agonists of the NFkB signaling pathway - cell viability counter screen (AID 1159515; calls by dose curve; note: series mostly up to about 61 µM; % is set by controls: 0 for no effect and ±100 for the full control effect; nearly all actives have a fitted effect of over 55% in size)
In short: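 NFkB-bla ME-180 cells, 2,000/well, were plated overnight at 37 C, 5% CO2, then exposed to compounds in DMSO for 5 hr. After the bla FRET read, CellTiter-Glo was added to the same wells; luminescence was read after 30 min at room temperature.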

[7] = qHTS assay to identify small molecule agonists of the endoplasmic reticulum stress response signaling pathway (AID 1159516; active = well fitted activation curve with a large enough effect in the signal ratio in the repeat runs, not every such curve was filed as active; the % refers to the signal ratio; note: % is set by controls: 0 for no effect and ±100 for the full control effect)
In short: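 CellSensor ESRE-bla HeLa cells, carrying a beta-lactamase reporter driven by the ER stress response element, were plated overnight and exposed to compounds for 5 hr at 37 C. Reporter activity was read as FRET substrate fluorescence after 2 hr at room temperature.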

[8] = qHTS assay to identify small molecule agonists of the endoplasmic reticulum stress response signaling pathway - cell viability counter screen (AID 1159517; calls by dose curve)
In short: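 Counter-screen wells were identical to the reporter wells. Cells were plated at 1,500 per well and dosed for 5 hr, then read for luminescence 30 min after CellTiter-Glo addition.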

[9] = qHTS assay to identify small molecule antagonists of the retinoid-related orphan receptor gamma (ROR-gamma) signaling pathway - cell viability counter screen (AID 1159520)
In short: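 Tet-on ROR gamma CHO cells were given compounds for 2 hr, then doxycycline hyclate at 1 uM final, and incubated 16 hr at 37 C. Viability was measured as ATP content by CellTiter-Glo luminescence.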

[10] = biological target: Nuclear receptor ROR-gamma (Homo sapiens) (UniProt P51449); assay: qHTS assay to identify small molecule antagonists of the retinoid-related orphan receptor gamma (ROR-gamma) signaling pathway (AID 1159521)
In short: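 Inducible-expression reporter assay: doxycycline (1 uM final) switched on RORγ in CHO cells bearing a ROR response element-luciferase construct, with test compounds present from 2 h beforehand. Decreased luminescence after 16 h defined antagonist activity.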

[11] = qHTS assay to identify small molecule agonists of the AP-1 signaling pathway - cell viability counter screen (AID 1159525; calls by dose curve; note: nearly all actives have a fitted effect of over 55% in size)
In short: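 AP-1-bla ME-180 cells in Opti-MEM with 0.5% dialyzed FBS, compound exposure 5 h at 37 C in 15-point titration. Viability read in the same wells as ATP content by CellTiter-Glo luminescence, normalised to tetra-n-octylammonium bromide and DMSO controls.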

[12] = qHTS assay to identify small molecule agonists of the AP-1 signaling pathway (AID 1159526; calls by dose curve; note: % is set by controls: 0 for no effect and ±100 for the full control effect)
[13] = biological target: Peroxisome proliferator-activated receptor delta (Homo sapiens) (UniProt Q03181); assay: qHTS assay to identify small molecule agonists of the peroxisome proliferator-activated receptor delta (PPARd) signaling pathway (AID 743212; calls by dose curve; note: % is set by controls: 0 for no effect and ±100 for the full control effect)
Chain of Peroxisome proliferator-activated receptor delta (Homo sapiens) (Q03181 whole entry, looked up): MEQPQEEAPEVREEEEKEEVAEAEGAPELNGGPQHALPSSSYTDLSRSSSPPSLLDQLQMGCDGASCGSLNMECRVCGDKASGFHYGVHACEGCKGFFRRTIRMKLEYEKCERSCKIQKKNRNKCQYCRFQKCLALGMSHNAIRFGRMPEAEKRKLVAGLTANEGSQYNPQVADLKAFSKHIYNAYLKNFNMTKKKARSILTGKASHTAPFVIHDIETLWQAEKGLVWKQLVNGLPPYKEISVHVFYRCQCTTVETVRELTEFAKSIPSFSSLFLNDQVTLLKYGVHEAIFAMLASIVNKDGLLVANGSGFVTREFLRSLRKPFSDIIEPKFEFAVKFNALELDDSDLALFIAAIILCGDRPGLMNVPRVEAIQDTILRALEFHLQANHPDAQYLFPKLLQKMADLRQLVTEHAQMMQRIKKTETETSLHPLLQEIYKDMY
In short: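 Quantitative high-throughput agonist screen in a HEK293H beta-lactamase reporter line under UAS control. Compounds in DMSO, at 37 C. Fluorescence read after 2 h with FRET substrate at room temperature.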

[14] = biological target: Peroxisome proliferator-activated receptor delta (Homo sapiens) (UniProt Q03181); assay: qHTS assay to identify small molecule antagonists of the peroxisome proliferator-activated receptor delta (PPARd) signaling pathway (AID 743215; active = well fitted inhibition curve with a large enough effect in the signal ratio in the repeat runs, not every such curve was filed as active; the % refers to the signal ratio;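 note: cells stimulated with agonist L165041 at 300 nM final during compound exposure; series mostly up to about 62 µM; % is set by controls: 0 for no effect and ±100 for the full control effect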)
In short: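 PPARd UAS-bla HEK293H cells were pre-incubated 5 h at 37 C, then given test compounds in DMSO plus agonist L165041 (300 nM final). After 17 h at 37 C, beta-lactamase FRET substrate was added; fluorescence read after 2 h at room temperature.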

[15] = qHTS assay to identify small molecule agonists of the farnesoid-X-receptor (FXR) signaling pathway - cell viability counter screen (AID 743218); note: % is set by controls: 0 for no effect and ±100 for the full control effect; nearly all actives have a fitted effect of over 45% in size
In short: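 FXR-UAS-bla HEK 293T cells, plated 5 h at 37 C, were exposed to compounds for 16 h at 37 C. CellTiter-Glo was then added to the same wells as the bla readout; luminescence read after 30 min at room temperature.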

[16] = biological target: Vitamin D3 receptor (Homo sapiens) (UniProt P11473); assay: qHTS assay to identify small molecule agonists of the vitamin D receptor (VDR) signaling pathway (AID 743222; calls by dose curve; note: % is set by controls: 0 for no effect and ±100 for the full control effect)
Chain of Vitamin D3 receptor (Homo sapiens) (P11473 whole entry, looked up): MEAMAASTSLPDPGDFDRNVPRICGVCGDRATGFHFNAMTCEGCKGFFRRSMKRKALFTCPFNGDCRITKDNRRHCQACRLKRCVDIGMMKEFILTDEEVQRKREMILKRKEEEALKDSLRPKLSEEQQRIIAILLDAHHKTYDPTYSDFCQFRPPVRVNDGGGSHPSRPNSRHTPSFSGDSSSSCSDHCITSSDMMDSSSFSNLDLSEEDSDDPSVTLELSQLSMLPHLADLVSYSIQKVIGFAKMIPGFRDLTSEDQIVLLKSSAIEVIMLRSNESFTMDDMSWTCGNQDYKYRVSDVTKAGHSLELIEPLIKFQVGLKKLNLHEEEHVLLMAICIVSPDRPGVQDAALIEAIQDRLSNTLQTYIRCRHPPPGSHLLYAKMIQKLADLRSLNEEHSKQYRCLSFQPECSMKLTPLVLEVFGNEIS
In short: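 VDR-bla cells were plated 4 h at 37C/5% CO2, then exposed to compounds in DMSO for 16 h. After LiveBLAzer B/G FRET substrate addition and 2 h at room temperature, beta-lactamase reporter fluorescence was read.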

[17] = biological target: Vitamin D3 receptor (Homo sapiens) (UniProt P11473); assay: qHTS assay to identify small molecule antagonists of the vitamin D receptor (VDR) signaling pathway (AID 743223; active = well fitted inhibition curve with a large enough effect in the signal ratio in the repeat runs, not every such curve was filed as active; the % refers to the signal ratio; note: % is set by controls: 0 for no effect and ±100 for the full control effect)
In short: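 Quantitative HTS in VDR-bla reporter cells stimulated with 1alpha,25-dihydroxyvitamin D3, 3 nM final. Compound exposure 16 h, 37C, 5% CO2. Read-out: beta-lactamase FRET substrate fluorescence, 2 h RT.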

[18] = biological target: Bile acid receptor (Homo sapiens) (UniProt Q96RI1); assay: qHTS assay to identify small molecule agonists of the farnesoid-X-receptor (FXR) signaling pathway (AID 743220; active = well fitted activation curve with a large enough effect in the signal ratio in the repeat runs, not every such curve was filed as active; the % refers to the signal ratio; note: % is set by controls: 0 for no effect and ±100 for the full control effect)
Chain of Bile acid receptor (Homo sapiens) (Q96RI1 whole entry, looked up): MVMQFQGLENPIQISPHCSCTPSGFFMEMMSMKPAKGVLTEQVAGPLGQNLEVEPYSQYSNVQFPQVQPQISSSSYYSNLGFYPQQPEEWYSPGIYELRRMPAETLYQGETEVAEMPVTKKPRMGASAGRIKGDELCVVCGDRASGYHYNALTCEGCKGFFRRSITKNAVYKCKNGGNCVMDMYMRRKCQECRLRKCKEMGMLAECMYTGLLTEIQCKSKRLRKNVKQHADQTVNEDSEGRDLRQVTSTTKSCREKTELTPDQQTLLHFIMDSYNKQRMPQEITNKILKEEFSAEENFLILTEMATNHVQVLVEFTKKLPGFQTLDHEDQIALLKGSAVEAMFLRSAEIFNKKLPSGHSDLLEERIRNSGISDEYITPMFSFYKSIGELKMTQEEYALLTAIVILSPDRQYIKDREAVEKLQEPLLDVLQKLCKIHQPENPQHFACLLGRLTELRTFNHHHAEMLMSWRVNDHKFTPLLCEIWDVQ
In short: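 Beta-lactamase reporter under UAS control in GeneBLAzer FXR HEK 293T cells (5000/well) measured with LiveBLAzer FRET substrate after 2 h at room temperature. Compound exposure lasted 16 h at 37C.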

[19] = biological target: Bile acid receptor (Homo sapiens) (UniProt Q96RI1); assay: qHTS assay to identify small molecule antagonists of the farnesoid-X-receptor (FXR) signaling pathway (AID 743217; active = well fitted inhibition curve with a large enough effect in the signal ratio in the repeat runs, not every such curve was filed as active; the % refers to the signal ratio; note: % is set by controls: 0 for no effect and ±100 for the full control effect)
In short: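 FXR-UAS-bla HEK 293T cells pre-incubated 5 h at 37 °C, then exposed to compounds with chenodeoxycholic acid (50 uM final) for 16 h at 37 °C. Beta-lactamase reporter read by LiveBLAzer B/G FRET substrate fluorescence after 2 h at room temperature.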

OC1OC[C@@H](O)[C@H](O)[C@H]1O (stereo partly specified)
inactive: Potency [1] | Potency [2] | Potency [3] | outcome [4] | outcome [5] | outcome [6] | outcome [7] | outcome [8] | Potency [9] | Potency [10] | outcome [11] | Potency [12]

CCN(CC)C(=O)c1ccc(O)c(OC)c1
inactive: Potency [1] | outcome [13] | Potency [2] | outcome [14] | outcome [15] | Potency [3] | outcome [16] | outcome [4] | outcome [5] | outcome [6] | outcome [7] | Potency [9] | Potency [10] | outcome [11] | Potency [12]

CN(C)C(=O)C(CCN1CCC(O)(c2ccc(Cl)cc2)CC1)(c1ccccc1)c1ccccc1
inactive: outcome [17] | outcome [5] | outcome [6] | outcome [7] | outcome [8] | Potency [9] | Potency [10] | outcome [11] | Potency [12]
active: Potency [1] 23.7 µM | Potency [2] 11.9 µM | Potency [3] 29.8 µM

COC(=O)CCCCCCCCC(=O)OC
inactive: Potency [1] | outcome [13] | Potency [2] | outcome [14] | outcome [15] | outcome [18] | Potency [3] | outcome [16] | outcome [17] | outcome [4] | outcome [5] | outcome [6] | outcome [7] | Potency [9] | Potency [10] | outcome [11] | Potency [12]

COC(=O)c1ccc(C(=O)OC)c(C(=O)OC)c1
inactive: Potency [1] | outcome [13] | Potency [2] | Potency [3] | outcome [4] | outcome [5] | outcome [6] | outcome [7] | outcome [8] | Potency [9] | Potency [10] | outcome [11] | Potency [12]

CCCCc1ccc2cccc(S(=O)(=O)O)c2c1
inactive: Potency [1] | outcome [13] | Potency [2] | outcome [14] | outcome [15] | Potency [3] | outcome [16] | outcome [17] | outcome [5] | outcome [6] | outcome [7] | outcome [8] | Potency [9] | Potency [10] | outcome [11] | Potency [12]

CC(C)(C)C(=O)/C=C/c1ccc(Cl)cc1
inactive: Potency [2] | outcome [19] | outcome [15] | outcome [18] | Potency [3] | outcome [16] | outcome [4] | outcome [5] | outcome [6] | outcome [7] | outcome [8] | Potency [9] | Potency [10] | outcome [11] | Potency [12]

O=C(CCOCCOCCOCCOCCC(=O)Nc1c(I)cc(I)c(C(=O)O)c1I)Nc1c(I)cc(I)c(C(=O)O)c1I
inactive: Potency [1] | Potency [2] | outcome [15] | Potency [3] | outcome [16] | outcome [17] | outcome [4] | outcome [5] | outcome [6] | outcome [7] | outcome [8] | Potency [9] | Potency [10] | outcome [11] | Potency [12]

C=C(C)C(=O)OCCCCCCCCCCCCCCCCCC
inactive: Potency [1] | outcome [13] | Potency [2] | outcome [14] | outcome [15] | Potency [3] | outcome [16] | outcome [17] | outcome [4] | outcome [5] | outcome [6] | outcome [7] | activity, negative = cytotoxicity [9] -0.822% [at 19 µM] | activity change, negative = inhibition [10] 0.457% [at 19 µM] | viability change, negative = cytotoxic [11] 1.55% [at 15.8 µM] | activation [12] 0.371% [at 15.8 µM]

C(=C(c1ccccc1)c1ccccc1)c1ccccc1
inactive: outcome [13] | Potency [2] | outcome [14] | outcome [19] | outcome [15] | Potency [3] | outcome [16] | outcome [17] | outcome [5] | outcome [6] | outcome [7] | outcome [8] | Potency [9] | Potency [10] | outcome [11] | Potency [12]

CC(C)COC(=O)c1ccccc1O
inactive: outcome [13] | Potency [2] | outcome [14] | outcome [15] | Potency [3] | outcome [16] | outcome [17] | outcome [4] | outcome [5] | outcome [6] | outcome [7] | outcome [8] | Potency [9] | Potency [10] | outcome [11] | Potency [12]

C#CC(O)C(CC)CCCC (stereo unspecified)
inactive: Potency [1] | Potency [2] | outcome [15] | Potency [3] | outcome [4] | outcome [5] | outcome [6] | outcome [7] | outcome [8] | Potency [9] | Potency [10] | outcome [11] | Potency [12]

COC[C@H](c1ccc(C(F)(F)F)cc1)N1CCN(C2(C)CCN(C(=O)c3c(C)ncnc3C)CC2)C[C@H]1C
inactive: outcome [13] | Potency [2] | outcome [14] | Potency [3] | outcome [16] | outcome [4] | outcome [5] | outcome [6] | outcome [7] | outcome [8] | Potency [9] | Potency [10] | outcome [11] | Potency [12]

CCc1cc(S(=O)(=O)O)c2cc(C(C)C)cccc1-2
inactive: Potency [1] | outcome [13] | Potency [2] | outcome [14] | outcome [15] | Potency [3] | outcome [17] | outcome [4] | outcome [5] | outcome [6] | outcome [7] | outcome [8] | Potency [9] | Potency [10] | outcome [11] | Potency [12]

COc1nc(C)nc(N)n1
inactive: Potency [1] | outcome [13] | Potency [2] | outcome [14] | outcome [15] | Potency [3] | outcome [16] | outcome [17] | outcome [4] | outcome [5] | outcome [6] | outcome [7] | Potency [9] | Potency [10] | outcome [11] | Potency [12]

CCCCCCCCC=O
inactive: outcome [13] | Potency [2] | Potency [3] | outcome [4] | outcome [5] | outcome [6] | outcome [7] | outcome [8] | Potency [9] | Potency [10] | outcome [11] | Potency [12]

OCC(CO)(CO)COCC(CO)(CO)CO
inactive: Potency [1] | Potency [2] | outcome [19] | outcome [15] | Potency [3] | outcome [16] | outcome [17] | outcome [4] | outcome [5] | outcome [6] | outcome [7] | outcome [8] | Potency [9] | Potency [10] | outcome [11] | Potency [12]

Nc1[nH]c(=O)ncc1F
inactive: Potency [1] | Potency [2] | outcome [14] | outcome [19] | outcome [15] | Potency [3] | outcome [16] | outcome [17] | outcome [4] | outcome [5] | outcome [6] | outcome [7] | Potency [9] | Potency [10] | outcome [11] | Potency [12]

COC(=O)CCCC(=O)O
inactive: Potency [1] | outcome [13] | Potency [2] | outcome [15] | Potency [3] | outcome [16] | outcome [4] | outcome [5] | outcome [6] | outcome [7] | outcome [8] | Potency [9] | Potency [10] | outcome [11] | Potency [12]

CC(C)(C)CC(C)(C)N
inactive: outcome [13] | Potency [2] | outcome [14] | outcome [15] | Potency [3] | outcome [16] | outcome [17] | outcome [4] | outcome [5] | outcome [6] | outcome [7] | Potency [9] | Potency [10] | outcome [11] | Potency [12]
